The nature of assay [1]: Cell Viability - BJ (AID 421; calls by dose curve;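 further: potency means the concentration at half of the fitted maximal effect; cells exposed to compound for 40 hours at 37 °C before readout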). The note with it: BJ fibroblast viability, qHTS. The method in brief: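 Cytotoxicity in human BJ foreskin fibroblasts is scored as loss of cellular ATP after a 40-hour exposure, measured by luciferase luminescence. Controls are DMSO and 100 uM tamoxifen.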
In general terms: qHTS replaces the single test concentration by a dilution series.

Assay [2] can be described thus: Cell Viability - N2a (AID 540). Further: nearly all actives have a fitted effect of over 45% in size. Further: potency means the concentration at half of the fitted maximal effect.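 On activity change, negative = cytotoxicity: plate controls were DMSO alone for no effect and tamoxifen control for full effect.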 The note with it: N2a mouse neuroblastoma cell viability; activity change, negative = cytotoxicity: at 92.2 µM (top of the series). In a few lines: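 Luminescent ATP signal (CellTiter-Glo, 20 min at room temperature) served as the viability read-out after N2a cells were treated with compounds for 40 hours at 37 °C. Concentration-response data were fitted to the Hill equation for AC50.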

A short description of assay [3]: Cell Viability - NIH 3T3 (AID 541). Further: nearly all actives have a fitted effect of over 25% in size. Further: potency means the concentration at half of the fitted maximal effect.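 On activity change, negative = cytotoxicity: plate controls were DMSO alone for no effect and tamoxifen positive control for full effect.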 The note with it: NIH 3T3 cell viability, qHTS; activity change, negative = cytotoxicity: at 92.2 µM (top of the series). In a few lines: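 Luminescent ATP signal (CellTiter-Glo) served as the viability read-out after NIH 3T3 cells were exposed to compounds over a concentration range for 40 hr at 37 °C. Hill-equation modelling of concentration-response data gave AC50.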

The nature of assay [4]: Cell Viability - Renal Proximal Tubule (AID 545). Further: nearly all actives have a fitted effect of over 40% in size. Further: potency means the concentration at half of the fitted maximal effect. The note with it: renal proximal tubule cells viability; activity change, negative = cytotoxicity: at 91.7 µM (top of the series) unless noted. The method in brief: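 In this qHTS format, normal rat kidney-derived proximal tubule cells in complete culture medium receive compound titrations, then sit 40 hours at 37 °C before luciferase-based ATP quantitation; potency is reported as AC50 from concentration-response curves.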

Assay [5] in a line: Cell Viability - Mesenchymal (AID 546).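 Further: cells exposed to compound for 40 hours before reading.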 Further: potency means the concentration at half of the fitted maximal effect. The note with it: mesenchymal cells viability, qHTS; activity change, negative = cytotoxicity: at 91.7 µM (top of the series). The method in brief: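 Human kidney mesenchymal cells from normal renal glomeruli, 1000 cells/well, rested 5 hr at 37 °C, then treated 40 hr at 37 °C in complete medium. Cellular ATP read by CellTiter-Glo luminescence; AC50 from Hill-equation fits.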

Assay [6] is described as follows: Cellular Toxicity (caspase-3) HepG2 (AID 654).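 Further: cells exposed to compound for 16 hours before reading; 0% = DMSO alone and 100% = caspase signal from 100 µM tamoxifen.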 The note with it: HepG2 caspase-3 activation, luminescence, 0% = DMSO only, 100% = tamoxifen; series mostly up to 92.2 µM. In a few lines:
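Cells plated 5 hr at 37 °C, compound added, incubated 16 hr at 37 °C. Caspase-Glo 3/7 reagent followed, 20 min at room temperature, then luminescence read. Activation scored as signal increase; AC50 from Hill fit.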

A short description of assay [7]: Cellular Toxicity (caspase-3) HUV-EC-C (AID 656). The note with it: HUV-EC-C cells, caspase-3 activation (apoptosis), vehicle = 0, 100 µM tamoxifen = 100%; series mostly up to 92.2 µM. In a few lines: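 Concentration-dependent caspase 3/7 induction was assessed in HUV-EC-C cells exposed for 16 hours. Data scaled between DMSO and tamoxifen (100 uM) controls.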
Assay [8] can be described thus: Cellular Toxicity (caspase-3) MRC-5 (AID 659). The note with it: MRC-5 cells, luminescence, normalized: DMSO 0%, 10 µM staurosporine 100%; series mostly up to 91.7 µM. In a few lines:
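MRC-5 human normal lung fibroblasts, 1500 cells/well, treated 16 h at 37 °C in complete medium. Caspase 3/7 measured by Caspase-Glo luminescence after 1 h at room temperature. Normalized to DMSO and 10 uM staurosporine; AC50 from Hill fit.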

Assay [9] is described as follows: Cellular Toxicity (caspase-3) N2a (AID 665).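 Further: compound exposure lasted 16 h at 37 °C before readout.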 The note with it: N2a cells, luminescence, normalized: DMSO 0%, 10 µM staurosporine 100%; series mostly up to 92.2 µM. The method in brief: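 N2a cells, 1500/well, 5 h settle at 37 °C; cpd 16 h, 37 °C; Caspase-Glo 3/7, 1 h RT; luminescence. Norm: DMSO = 0, 10 uM staurosporine = 100%. AC50, Hill fit.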
Assay [10] is described as follows: MultiTox-Fluor Cytotoxicity Assay - LYMP1-003 - Live Cells (AID 962).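 Further: cells exposed to compound for 16 hours at 37 °C.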 Further: potency means the concentration at half of the fitted maximal effect. The note with it: LYMP1-003 lymphoblastoid cells, MultiTox-Fluor live-cell protease fluorescence; series mostly up to 92.2 µM. The method in brief:
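qHTS, 1536-well; 2500 cells/well LYMP1-003; 5 hr 37 C settle; cpd 16 hr 37 C; MultiTox-Fluor reagent 60 min RT; live-cell protease fluor. 405/510; Hill-fit AC50; tetraoctylammonium bromide pos. ctrl.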

A short description of assay [11]: Cell Viability - LYMP2-008 (AID 980). Further: nearly all actives have a fitted effect of over 60% in size. Further: potency means the concentration at half of the fitted maximal effect. On activity change, negative = cytotoxicity: on the % scale 0 is the no-effect control and ±100 the full control effect. The note with it: LYMP2-008 lymphoblastoid cell viability, qHTS; series mostly up to 92.2 µM. In a few lines: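 qHTS, human lymphoblastoid line, 2500 cells/well; 5 hr preincubation, 24 hr compound, 37 C. CellTiter-Glo ATP luminescence. AC50 via Hill equation. Tetraoctylammonium bromide positive control.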
Assay [12] can be described thus: qHTS assay for environmental chemicals that activate the Aryl hydrocarbon Receptor (AhR) signaling pathway (AID 651777). Further: % of control where 0% means no effect; nearly all actives have a fitted effect of over 15% in size. The note with it: 1A2-DRE human hepatoma cells, luciferase, 24 h; activation: active compounds read high. In a few lines: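 Reporter gene assay: hepatoma cells with DRE/CYP1A2-luciferase, 24 hr compound incubation at 37 C, 5% CO2, luminescence after One-Glo (30 min, RT).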

The nature of assay [13]: Cell Viability - MRC5 (AID 434; calls by dose curve;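 further: potency means the concentration at half of the fitted maximal effect; potency reflects cytotoxicity seen as loss of intracellular ATP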). The note with it: MRC5 lung fibroblast viability, qHTS. The method in brief: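 MRC5 normal human lung fibroblasts, 1500 cells/well, exposed to compound for 40 hr at 37 C. Cellular ATP was read by CellTiter-Glo luminescence; data normalized to DMSO and 100 uM tamoxifen, with AC50 from Hill fits.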
The target in assay [14] is Mitogen-activated protein kinase 10 (Mus musculus) (UniProt Q61831). The experiment in a line: JNK3 AlphaScreen Assay (AID 530; active means well fitted curve in either direction with a large enough effect, not every such curve was filed as active;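 further: kinase came from lysate of stimulated human HepG2 cells; signal reports phosphorylation of biotinylated GST-cJun 1-79 at Ser73 with 10 µM ATP; on the % scale 0 is the no-effect control and ±100 the full control effect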). The note with it: JNK3 lysate, c-Jun phosphorylation; series mostly up to 57.1 µM. In a few lines:
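Pre-activated (IL-1β/TNFα) JNK3 in HepG2 lysates phosphorylates biotin-GST-cJun(1-79), 10 uM ATP; anti-phospho-cJun(Ser73) AlphaScreen read at room temperature, pH 7.6 Tris buffer. Compounds pre-incubated 15 min as titrations.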

The nature of assay [15]: Cellular Toxicity (caspase-3) Renal Proximal Tubule (AID 667).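 Further: cells exposed to compound for 16 hours at 37 °C before detection.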 The note with it: renal proximal tubule cells; at 91.7 µM (top of the series) unless noted. In a few lines:
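Caspase-Glo 3/7 read-out, rat primary kidney proximal tubule cells. Compound exposure 16 h, 37 °C; detection after 1 h at RT. Activity scaled to DMSO and 10 uM staurosporine.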

The target in assay [16] is Tumor necrosis factor (Homo sapiens) (UniProt P01375). The experiment in a line: qHTS assay to identify small molecules that stimulate Tumor Necrosis Factor-alpha (TNF-alpha) secretion (AID 651757; active means well fitted curve in the direction sought with a large enough effect in the signal ratio; the % refers to the signal ratio; further: 0% is about no effect). The note with it: Human cells, HTRF 665/615 ratio; series mostly up to 92.2 µM. The method in brief: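 Read-out is HTRF, a TR-FRET sandwich of cryptate- and XL665-labeled anti-TNF-alpha antibodies detecting cytokine secreted by THP-1 cells. Cells had been incubated with test compounds at 37 C for 17 hrs beforehand.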

The target in assay [17] is Glucocorticoid receptor (Homo sapiens) (UniProt P04150). The experiment in a line: GR-GFP Redistribution (AID 450;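 active means compounds whose dose series gives a full or clear partial fitted curve of increased nuclear translocation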; further: potency means the concentration at half of the fitted maximal effect). The note with it: U2OS GR-GFP nuclear translocation, laser cytometry, 2 h.

Each structure is given as a SMILES string. Where “and” joins values, the source holds several entries; their conditions need not be identical. Equal entries are not always repeated. A number with no mark means an inactive call. Inconclusive results are not listed. Calls of active or inactive are those of the source. Unless noted, the call rests on the fitted dose curve; in most records, active means well fitted curve in the direction sought with a large enough effect; inconclusive means small, poorly fitted or top-dose-only effect, or another doubt; inactive means no such curve, though single readings can be large; an effect the other way counts as inactive or inconclusive.

Sequence of Tumor necrosis factor (Homo sapiens) (P01375 whole entry, looked up): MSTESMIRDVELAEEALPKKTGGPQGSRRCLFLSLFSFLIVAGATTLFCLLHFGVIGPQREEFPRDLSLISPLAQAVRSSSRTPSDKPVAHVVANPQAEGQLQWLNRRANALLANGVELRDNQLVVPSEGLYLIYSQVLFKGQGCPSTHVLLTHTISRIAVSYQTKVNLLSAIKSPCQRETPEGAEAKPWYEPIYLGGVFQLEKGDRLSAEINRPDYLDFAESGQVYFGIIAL
Sequence of Glucocorticoid receptor (Homo sapiens) (P04150 whole entry, looked up): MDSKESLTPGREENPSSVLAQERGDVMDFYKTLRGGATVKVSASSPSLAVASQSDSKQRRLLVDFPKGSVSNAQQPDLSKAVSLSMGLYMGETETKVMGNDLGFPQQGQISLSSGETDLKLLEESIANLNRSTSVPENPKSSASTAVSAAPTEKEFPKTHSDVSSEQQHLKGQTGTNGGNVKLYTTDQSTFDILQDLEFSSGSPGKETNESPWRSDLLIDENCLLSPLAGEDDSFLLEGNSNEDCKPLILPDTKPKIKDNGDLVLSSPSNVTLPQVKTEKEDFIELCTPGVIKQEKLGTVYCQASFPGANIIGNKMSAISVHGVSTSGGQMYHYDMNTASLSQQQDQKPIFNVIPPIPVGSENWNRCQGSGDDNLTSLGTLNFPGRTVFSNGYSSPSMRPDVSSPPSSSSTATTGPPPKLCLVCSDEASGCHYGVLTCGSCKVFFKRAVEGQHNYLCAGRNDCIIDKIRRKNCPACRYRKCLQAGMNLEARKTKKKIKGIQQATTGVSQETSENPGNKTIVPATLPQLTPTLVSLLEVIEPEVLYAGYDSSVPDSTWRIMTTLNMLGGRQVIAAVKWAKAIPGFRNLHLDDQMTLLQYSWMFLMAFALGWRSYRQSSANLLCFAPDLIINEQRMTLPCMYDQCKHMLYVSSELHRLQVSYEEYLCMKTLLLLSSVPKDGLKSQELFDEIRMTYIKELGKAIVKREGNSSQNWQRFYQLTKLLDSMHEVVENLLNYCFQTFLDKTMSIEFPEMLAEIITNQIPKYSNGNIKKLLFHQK

Take `CC(C)CC(C)Nc1ccc(Nc2ccccc2)cc1` (centres undefined): the Potency in [1] is over 92 µM; in assay [10] it was 50.1 µM (active); in [11], 39.8 µM (active). Also, the values for the activity change, negative = cytotoxicity in [2], in assay [3] and in [4] were -118% (active), -113% (active) and -106% (active), respectively. For the same compound, the Potency result in assay [5] is “inactive”. The compound was classed as inactive in assay [6], in assay [7], in assay [8] and in [9]. Besides, in [12], the activation is 10.8%.

In the case of `[CH3][Hg][Cl]`, the Potency is 26.7 µM (active) in assay [1]; 25.3 µM (active) in assay [13]; 10 µM (active) in [2]; 0.0316 µM (active) in assay [3]; 6.31 µM (active) in assay [5]; 20 µM (active) in [10]. The Potency in [11] is 5.01 µM (active). Besides, the call in assay [14], in assay [6], in [7], in assay [8] and in assay [9] was inactive. In addition, the activity change, negative = cytotoxicity in [4] was -104% (active). The caspase-3 activation in assay [15] is -5.2%. The Potency entry in assay [16] was “inactive”. In addition, the activation in [12] is 1.1%.

As for `Cn1c(O)c(C(=O)c2ccccc2Cl)c(=O)n(C)c1=O`, the Potency in [17] was over 20.6 µM.

Take `O=[N+]([O-])c1ccccc1Cl`: the Potency in [1] and in [13] was over 92 µM throughout. The activation in assay [12] is -0.478% and -0.511%.

For `ClC1=C(Cl)C2(Cl)C3C(Cl)C(Cl)CC3C1(Cl)C2(Cl)Cl` (centres undefined), the outcome in [14], in assay [6] and in assay [8] was inactive. The activity change, negative = cytotoxicity in assay [2] was -82.9% (active). Also, the Potency result in [3], in [5], in assay [10], in assay [11] and in [16] was “inactive” throughout. The caspase-3 activation in [15] is 19%.

With `Cc1ccc(O)cc1C`, the Potency in [1] and in assay [13] was over 92 µM in each case. Further, the activation in assay [12] was 0.215%.

As for `C#CCO`, the Potency in assay [1] and in [13] was over 92 µM throughout. In addition, the outcome in [14], in [6], in [7], in [8] and in assay [9] was inactive. In addition, in assay [2], the activity change, negative = cytotoxicity is -2.19%. Also, the Potency result in [3], in [4], in assay [5], in [10], in assay [11] and in assay [16] was “inactive” each time. Moreover, the caspase-3 activation in [15] was -11.4% [at 91.7 µM, primary cells freshly taken from rat, solvent-only wells 0%, staurosporine 100%]. Besides, the activation in assay [12] was 1.07%.

Consider `O=C(Nc1ccncc1)c1c(O)c2ccccc2n(Cc2ccccc2)c1=O`, for which the Potency in assay [17] was over 20.6 µM.

As to `OC(c1ccc(Cl)cc1)(c1ccc(Cl)cc1)C(Cl)(Cl)Cl`, the Potency in [1] and in assay [13] was over 92 µM in each case. Further, the activity change, negative = cytotoxicity in [2] was -118% (active). Also, the Potency result in assay [3], in assay [4], in [5], in assay [10], in assay [11] and in [16] was “inactive” throughout. The compound was classed as inactive in assay [6], in assay [7], in assay [8] and in [9]. Besides, in assay [15], the caspase-3 activation was 1.02%.

Consider `[Cd+2].[Cl-].[Cl-]`, for which the Potency is over 92 µM in assay [13], 12.6 µM (active) in [4] and 39.8 µM (active) in [11]. The compound was classed as inactive in [14], in assay [6], in [7], in assay [8] and in [9]. The activity change, negative = cytotoxicity in assay [2] is -109% (active); in [3], -132% (active). In addition, the caspase-3 activation in assay [15] was -13.6%. Moreover, the Potency entry in [10] and in assay [16] was “inactive” throughout. Also, the activation in assay [12] was 0.0733%.

Turning to `Clc1ccc(C(c2ccc(Cl)cc2)C(Cl)Cl)cc1`, the Potency in assay [1] is 55 µM (active); in assay [13], 45.4 µM (active). The activity change, negative = cytotoxicity in assay [2] is -102% (active); in assay [4] it was -88.1% (active). The Potency result in assay [3], in assay [5], in [10], in [11] and in [16] was “inactive” in each case. Besides, the outcome in [6] and in [8] was inactive. Also, the caspase-3 activation in assay [15] is 152% (active). Also, in assay [12], the activation was 0.923% and 0.102%.

In the case of `C(=NC1CCCCC1)=NC1CCCCC1`, the Potency in assay [1] was over 92 µM; in assay [13], over 92 µM; in assay [2] it was 10 µM (active); in assay [3], 1 µM (active); in [11], 50.1 µM (active). Also, the compound was called inactive in assay [14], in assay [6], in assay [7], in [8] and in assay [9]. The Potency entry in assay [4], in [5], in assay [10] and in assay [16] was “inactive” in each case. In addition, the caspase-3 activation in assay [15] is 5.14%. Moreover, the activation in assay [12] was 2.78% and 1.69%.

Source of the values: PubChem BioAssay (NCATS).
